Records with an inconclusive call do not appear. Activity calls are given as the source filed them. Unless noted, calls follow the shape of the full dose curve.
Key:
[1] = Nuclear factor erythroid 2-related factor 2/antioxidant responsive element (Nrf2/ARE) small molecule agonists: qHTS cell viability counter screen in human keratinocytes (AID 1919968; active = well fitted curve in the direction sought with a large enough effect in the repeat runs; an effect the other way counts as inactive or inconclusive; also: nearly all actives have a fitted effect of over 55% in size)
Outline: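 CellTiter-Fluor fluorescence, read 1 h after reagent, gave viability in the same wells as the ARE-luciferase assay. KeratinoSens cells (1,500/well) had 23 h compound exposure at 37 C/5% CO2 following 5 h plating.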

[2] = Nuclear factor erythroid 2-related factor 2/antioxidant responsive element (Nrf2/ARE) small molecule agonists: luciferase reporter gene qHTS assay in human keratinocytes (AID 1919969); also: nearly all actives have a fitted effect of over 35% in size
[3] = target: Gonadotropin-releasing hormone receptor (Homo sapiens) (UniProt P30968); assay: Human gonadotropin-releasing hormone receptor (GnRHR) small molecule agonists, calcium flux assay in GnRHR-HEK293 cells (AID 1920063); also: nearly all actives have a fitted effect of over 35% in size
Outline: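 Agonist mode: compounds at 15 concentrations, in triplicate, went onto calcium dye-loaded GnRHR-HEK293 cells. Intracellular calcium was then followed as 480/540 nm fluorescence at 1 s intervals over 3 min.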

[4] = target: KiSS-1 receptor (Homo sapiens) (UniProt Q969F8); assay: Human kisspeptin (KISS1R) small molecule agonists, calcium flux assay in KISS1R-HEK293 cells (AID 1920064; active = well fitted curve in the direction sought with a large enough effect in the repeat runs; an effect the other way counts as inactive or inconclusive)
Outline: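 Agonist mode: intracellular calcium rise tracked at 1 s intervals over 3 min (480/540 nm) immediately after compound addition to dye-loaded KISS1R-HEK293 stable cells. Each compound tested at 15 concentrations in triplicate.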

[5] = G protein-coupled receptor (GPCR) small molecule agonists, calcium flux assay: HEK293 wild type cell line counter screen (AID 1920065)
Outline: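 Calcium flux counter screen: compound added in agonist mode at 15 concentrations in triplicate to dye-loaded parental HEK293 cells. Fluorescence (480/540) read kinetically for 3 min; ATP served as positive control.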

[6] = p53 small molecule agonists, cell-based qHTS assay with human liver microsomes (AID 1963577);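 also: p53 response element beta-lactamase reporter cells with liver microsomes plus NADPH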
Outline: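 16 h, 37 C exposure of p53RE-bla cells to compounds with human liver microsomes and NADPH (0.5 mg/mL final each); detection via LiveBLAzer mixture, 2 h dark at room temperature.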

[7] = p53 small molecule agonists, cell-based qHTS assay with rat liver microsomes (AID 1963578)
Outline: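 With rat liver microsomes and NADPH present (0.5 mg/mL final each), p53RE-bla cells are treated with compound for 16 h at 37 C. LiveBLAzer detection mixture is then applied for 2 h at room temperature in the dark.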

[8] = p53 small molecule agonists, cell-based qHTS assay with human liver microsomes: qHTS cell viability counter screen (AID 1963579); also: nearly all actives have a fitted effect of over 45% in size
Outline: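 In this multiplexed counter screen, the reporter plates were subsequently treated with CellTiter-Glo so that cell viability, reflected by luminescence, could be recorded for p53RE-bla cells dosed 16 h with compounds under microsomal activation (HLM and NADPH).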

[9] = p53 small molecule agonists, cell-based qHTS assay with rat liver microsomes: qHTS cell viability counter screen (AID 1963580); also: nearly all actives have a fitted effect of over 45% in size
Outline: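 Luminescent ATP readout (CellTiter-Glo, 30 min at room temperature) reports viability of p53RE-bla HCT-116 cells after 16 h at 37 C with test compounds under metabolic activation by rat liver microsomes and NADPH at 0.5 mg/mL final each.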

[10] = p53 small molecule agonists, cell-based qHTS assay: qHTS cell viability counter screen (AID 1963581); also: nearly all actives have a fitted effect of over 45% in size
Outline: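 Counter screen read by CellTiter-Glo luminescence (ATP content, 30 min at room temperature), run in the same wells as the beta-lactamase reporter read. HCT-116 p53RE-bla cells saw compounds for 16 h at 37 C.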

[11] = target: 5-hydroxytryptamine receptor 2A (Homo sapiens) (UniProt P28223); assay: 5-hydroxytryptamine receptor 2A (HTR2A) small molecule antagonists, cell-based qHTS assay (AID 1963586); also: nearly all actives have a fitted effect of over 45% in size
Outline: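 CHO cells stably expressing human HTR2A were plated for 18 h at 37 C, then loaded with calcium dye for 1 h. Compounds were preincubated 5 min at room temperature before DOI (4 nM solution) was added. Kinetic fluorescence was read for 3 min.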

[12] = target: 5-hydroxytryptamine receptor 2A (Homo sapiens) (UniProt P28223); assay: 5-hydroxytryptamine receptor 2A (HTR2A) small molecule agonists, cell-based qHTS assay (AID 1963587); also: nearly all actives have a fitted effect of over 30% in size
Outline: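 HTR2A-CHO cells, plated 18 h at 37 C/5% CO2, dye-loaded 1 h at 37 C; compounds in DMSO added by pin tool (agonist mode). Intracellular calcium flux read as kinetic fluorescence on FDSS over 2 min at 1 s intervals.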

[13] = target: Muscarinic acetylcholine receptor M1 (Homo sapiens) (UniProt P11229); assay: Cholinergic receptor muscarinic 1 (CHRM1) small molecule antagonists, cell-based qHTS assay (AID 1963588); also: nearly all actives have a fitted effect of over 40% in size
Outline: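 Compounds were tested at 15 concentrations in three independent runs. Dye-loaded CHRM1-CHO cells were exposed 5 min at room temperature before stimulation by acetylcholine added at 50nM. Intracellular calcium was read kinetically on FDSS for 3 min.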

[14] = target: Muscarinic acetylcholine receptor M1 (Homo sapiens) (UniProt P11229); assay: Cholinergic receptor muscarinic 1 (CHRM1) small molecule agonists, cell-based qHTS assay (AID 1963589); also: nearly all actives have a fitted effect of over 35% in size
Outline: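 Agonist-mode calcium-flux screen: compounds at 15 concentrations, three independent runs, were pin-transferred onto dye-loaded human CHRM1-CHO cells. Fluorescence was then recorded kinetically every second over minutes.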

[15] = cAMP Responsive Elements (CRE) small molecule antagonists, cell-based qHTS assay (AID 1963591; active = well fitted inhibition curve with a large enough effect in the signal ratio in the repeat runs, not every such curve was filed as active; the % refers to the signal ratio)
Outline: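 Antagonist mode: compounds are added alongside the adenylyl cyclase activator NKH477 (0.25 uM final) to CRE-bla HEK293T cells for 3 h. LiveBLAzer FRET substrate, 2 h at room temperature, reports bla expression.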

[16] = target: Beta-2 adrenergic receptor (Homo sapiens) (UniProt P07550); assay: Adrenergic beta2 receptor (ADRB2) small molecule agonists, cell-based qHTS assay (AID 1963593);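 also: CHO cells stably overexpressing human ADRB2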
Outline: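 CHO cells stably over-expressing ADRB2 were plated overnight at 37C, then dosed with compounds plus a stimulation mix containing 100uM IBMX and 25uM Ro-20-1724 for 0.5hr at room temperature. cAMP was measured by HTRF competition, 1hr.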

[17] = target: D(2) dopamine receptor (Homo sapiens) (UniProt P14416); assay: Dopamine D2 receptor (DRD2) small molecule agonists, cell-based qHTS assay (AID 1963594); also: nearly all actives have a fitted effect of over 35% in size
Outline: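 HEK293 cells stably expressing DRD2 were cultured 24 h at 37 C, then given Ro20-1724 (0.1 mM final) and compounds for 10 min at room temperature. NKH477 (200nM) was then added for 30 min. cAMP was read by HTRF.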

[18] = target: D(2) dopamine receptor (Homo sapiens) (UniProt P14416); assay: Dopamine D2 receptor (DRD2) small molecule antagonists, cell-based qHTS assay (AID 1963595; active = well fitted inhibition curve with a large enough effect in the signal ratio in the repeat runs, with a control signal flat; the % refers to the signal ratio)
Outline: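 In this cell-based antagonist screen, compounds act for 10 min at room temperature before a 30 min challenge with 12 nM quinpirole and 200 nM NKH477. cAMP is quantified by HTRF competition in DRD2-HEK293 cells containing 0.1 mM Ro20-1724.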

[19] = cAMP Responsive Elements (CRE) small molecule agonists, cell-based qHTS assay (AID 1963590)
Outline: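 Agonist mode: compound added to CRE-bla HEK 293T cells (2,000/well, 18 h after plating) for 3 h at 37 C/5% CO2. Reporter activity detected via FRET beta-lactamase substrate, 2 h room-temperature loading.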

[20] = target: Beta-2 adrenergic receptor (Homo sapiens) (UniProt P07550); assay: Adrenergic beta2 receptor (ADRB2) small molecule antagonists, cell-based qHTS assay (AID 1963592); also: series mostly up to about 92 µM; nearly all actives have a fitted effect of over 50% in size
Outline: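 Assay format: CHO-ADRB2 cells, 18-20hr seeding at 37C/5% CO2, then compound plus 1nM isoproterenol agonist mix for 0.5hr RT. Homogeneous time-resolved fluorescence cAMP detection after 1hr, expressed as 665/615 nm ratio.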
% is scaled to controls: 0 for no effect and ±100 for the full control effect.

Sequence of KiSS-1 receptor (Homo sapiens) (Q969F8 whole entry, looked up): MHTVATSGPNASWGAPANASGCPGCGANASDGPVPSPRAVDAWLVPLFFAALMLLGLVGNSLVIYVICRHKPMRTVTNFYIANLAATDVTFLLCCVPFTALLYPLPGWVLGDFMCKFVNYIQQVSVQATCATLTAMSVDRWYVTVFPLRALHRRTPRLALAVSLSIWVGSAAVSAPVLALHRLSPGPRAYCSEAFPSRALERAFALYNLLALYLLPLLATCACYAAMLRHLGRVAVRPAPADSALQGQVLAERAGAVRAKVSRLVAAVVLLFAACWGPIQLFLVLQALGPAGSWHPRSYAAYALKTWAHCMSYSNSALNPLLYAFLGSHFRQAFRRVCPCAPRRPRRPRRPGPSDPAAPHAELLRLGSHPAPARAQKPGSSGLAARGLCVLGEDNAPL
Sequence of Beta-2 adrenergic receptor (Homo sapiens) (P07550 whole entry, looked up): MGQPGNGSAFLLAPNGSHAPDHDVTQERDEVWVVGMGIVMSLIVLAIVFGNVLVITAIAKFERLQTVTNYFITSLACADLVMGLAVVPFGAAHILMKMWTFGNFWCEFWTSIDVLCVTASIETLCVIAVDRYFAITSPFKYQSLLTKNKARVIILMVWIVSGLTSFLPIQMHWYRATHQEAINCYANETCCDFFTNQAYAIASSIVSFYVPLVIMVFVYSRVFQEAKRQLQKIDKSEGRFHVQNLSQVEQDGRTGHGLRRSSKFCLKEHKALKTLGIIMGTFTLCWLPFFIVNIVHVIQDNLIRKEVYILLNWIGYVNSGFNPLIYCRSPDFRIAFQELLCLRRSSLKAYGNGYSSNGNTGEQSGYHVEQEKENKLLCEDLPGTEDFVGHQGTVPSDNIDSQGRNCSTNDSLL
Sequence of D(2) dopamine receptor (Homo sapiens) (P14416 whole entry, looked up): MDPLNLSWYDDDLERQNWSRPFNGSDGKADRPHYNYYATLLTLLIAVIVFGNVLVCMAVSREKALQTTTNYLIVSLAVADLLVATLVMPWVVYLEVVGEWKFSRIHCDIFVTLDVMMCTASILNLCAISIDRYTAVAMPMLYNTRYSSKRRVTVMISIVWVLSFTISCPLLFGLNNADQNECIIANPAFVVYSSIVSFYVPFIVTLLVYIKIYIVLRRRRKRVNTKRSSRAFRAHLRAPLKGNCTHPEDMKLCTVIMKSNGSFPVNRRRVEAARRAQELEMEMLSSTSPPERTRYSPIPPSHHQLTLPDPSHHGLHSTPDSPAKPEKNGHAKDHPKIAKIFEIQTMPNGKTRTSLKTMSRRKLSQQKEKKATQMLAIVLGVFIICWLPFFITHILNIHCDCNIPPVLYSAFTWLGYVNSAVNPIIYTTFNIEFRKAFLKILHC
Sequence of 5-hydroxytryptamine receptor 2A (Homo sapiens) (P28223 whole entry, looked up): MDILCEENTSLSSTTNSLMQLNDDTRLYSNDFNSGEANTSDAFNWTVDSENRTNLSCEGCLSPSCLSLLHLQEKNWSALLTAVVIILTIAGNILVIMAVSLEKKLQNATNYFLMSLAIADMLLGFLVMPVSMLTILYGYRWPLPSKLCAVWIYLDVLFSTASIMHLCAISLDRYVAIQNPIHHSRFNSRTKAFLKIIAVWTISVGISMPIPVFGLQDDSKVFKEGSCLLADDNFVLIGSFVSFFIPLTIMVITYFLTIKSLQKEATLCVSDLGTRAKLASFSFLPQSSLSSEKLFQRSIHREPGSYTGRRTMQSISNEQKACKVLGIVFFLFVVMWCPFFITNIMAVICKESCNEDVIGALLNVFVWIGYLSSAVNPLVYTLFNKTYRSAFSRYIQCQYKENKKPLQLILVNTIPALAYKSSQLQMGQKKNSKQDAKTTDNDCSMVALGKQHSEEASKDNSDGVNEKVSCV
Sequence of Gonadotropin-releasing hormone receptor (Homo sapiens) (P30968 whole entry, looked up): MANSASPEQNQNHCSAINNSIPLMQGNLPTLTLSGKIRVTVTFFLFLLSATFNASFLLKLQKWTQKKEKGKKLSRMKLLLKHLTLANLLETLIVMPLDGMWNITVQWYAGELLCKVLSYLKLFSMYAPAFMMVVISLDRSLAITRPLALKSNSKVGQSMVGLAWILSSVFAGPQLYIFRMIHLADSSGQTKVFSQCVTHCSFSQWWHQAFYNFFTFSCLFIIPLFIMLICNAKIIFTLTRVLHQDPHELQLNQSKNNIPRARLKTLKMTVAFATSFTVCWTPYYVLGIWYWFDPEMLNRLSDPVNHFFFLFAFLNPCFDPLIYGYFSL
Sequence of Muscarinic acetylcholine receptor M1 (Homo sapiens) (P11229 whole entry, looked up): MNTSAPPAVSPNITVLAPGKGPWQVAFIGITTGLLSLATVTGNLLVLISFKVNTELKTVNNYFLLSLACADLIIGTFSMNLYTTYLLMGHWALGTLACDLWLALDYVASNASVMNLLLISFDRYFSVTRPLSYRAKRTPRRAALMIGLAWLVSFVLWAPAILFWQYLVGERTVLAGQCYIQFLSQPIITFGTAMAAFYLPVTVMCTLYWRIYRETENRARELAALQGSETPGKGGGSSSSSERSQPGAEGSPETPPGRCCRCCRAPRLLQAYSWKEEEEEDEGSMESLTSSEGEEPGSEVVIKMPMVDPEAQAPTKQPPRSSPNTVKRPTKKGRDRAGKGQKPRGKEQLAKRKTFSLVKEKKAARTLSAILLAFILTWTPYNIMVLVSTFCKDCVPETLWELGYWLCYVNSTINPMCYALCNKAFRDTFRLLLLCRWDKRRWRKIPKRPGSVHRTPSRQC

C=COCC(C)C
inactive: Potency [1] | Potency [2] | Potency [3] | outcome [4] | outcome [5] | Potency [6] | Potency [7] | Potency [8] | Potency [9] | Potency [10] | Potency [11] | Potency [12] | Potency [13] | Potency [14] | Potency [15] | Potency [16] | Potency [17] | Potency [18]

N=C(N)c1ccc(OCCCOc2ccc(C(=N)N)cc2)cc1
inactive: Potency [1] | Potency [2] | Potency [3] | outcome [4] | outcome [5] | Potency [6] | Potency [7] | Potency [8] | Potency [9] | Potency [10] | Potency [11] | Potency [12] | Potency [13] | Potency [14] | Potency [15] | Potency [16] | Potency [17] | Potency [18]

O=C(O)C[C@H](O)C[C@H](O)/C=C/c1c(C2CC2)nc2ccccc2c1-c1ccc(F)cc1
inactive: activity change, negative = cytotoxicity [1] -15.1% [at 19 µM] | activity, positive = activation [2] -21.1% [at 19 µM] | activity change [3] -1.52% [at 11.8 µM, hits give high values] | activation [4] -0.214% [at 15.8 µM] | activation [5] -0.173% [at 11.8 µM] | activation [6] -13.7% [at 13.5 µM] | activation [7] -4.07% [at 13.6 µM] | activity change, negative = cytotoxicity [8] -1.08% [at 13.5 µM] | activity change, negative = cytotoxicity [9] 1.65% [at 13.5 µM] | activity change, negative = cytotoxicity [10] 0.0104% [at 13.5 µM] | activity, negative = inhibition [11] -9.13% [at 12.7 µM] | activation [12] -5.4% [at 15.9 µM] | activity, negative = inhibition [13] 7.39% [at 12.6 µM] | activation [14] -0.297% [at 15.8 µM] | activation [19] 0.303% [at 19 µM] | activity change, negative = inhibition [20] -0.968% [at 19 µM] | activation [17] -0.0463% [at 19 µM] | activity change, negative = inhibition [18] 4% [at 18.9 µM]

C[Si](C)(CCCN)O[Si](C)(C)CCCN
inactive: Potency [1] | Potency [2] | Potency [3] | outcome [4] | outcome [5] | Potency [6] | Potency [7] | Potency [8] | Potency [9] | Potency [10] | Potency [11] | Potency [12] | Potency [13] | Potency [14] | Potency [19] | Potency [15] | Potency [20] | Potency [16] | Potency [17]

Cc1c(N)cccc1Cl
inactive: Potency [1] | Potency [2] | Potency [3] | outcome [4] | outcome [5] | Potency [6] | Potency [7] | Potency [8] | Potency [9] | Potency [10] | Potency [11] | Potency [12] | Potency [13] | Potency [14] | Potency [19] | Potency [15] | Potency [20] | Potency [17] | Potency [18]

CCOC(=O)CC(C)O (stereo not given)
inactive: Potency [1] | Potency [2] | Potency [3] | outcome [4] | outcome [5] | Potency [6] | Potency [7] | Potency [8] | Potency [9] | Potency [10] | Potency [11] | Potency [12] | Potency [13] | Potency [14] | Potency [19] | Potency [15] | Potency [20] | Potency [18]
